# Reference: PubChem BioAssay (NCATS)
# Records with an inconclusive call do not appear. Values without a mark were called inactive. Calls of active or inactive are those of the source. Calls come from the whole dose curve; as a rule, active = well fitted inhibition curve with a large enough effect; inconclusive = small, poorly fitted or top-dose-only effect; inactive = flat fitted curve, though single readings scatter. Where a SMILES comes first, the peptide text is derived from it. [ ]: non-standard residue; d: D form. ξ: configuration not given here. ξLac(3-iPr) = CC(C)CC(O)C(=O)O; NMeV = CN[CH](C(=O)O)C(C)C; βAla = NCCC(=O)O
# Legend:
# Experiment in all cases: Cytotoxic Profiling of Annotated Libraries Using Quantitative High-Throughput Screening (AID 1296008); note: nearly all actives have a fitted effect of over 60% in size
# Conditions in all cases: Five cell lines viability, CellTiter-Glo ATP luminescence, 48-72 h; max response: active compounds read low
# [1] = system: CRL-7250
# Procedure, shortened: (§1)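 Cells exposed to compounds for 48 or 72 hr at 37 degrees Celsius. Viability read as ATP-coupled luminescence with CellTiter-Glo after 10 min at room temperature.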
# [2] = system: HEK293
# Procedure, shortened: as §1
# [3] = system: KB-3-1
# Procedure, shortened: as §1
# [4] = system: NIH3T3
# Procedure, shortened: as §1
# % is set by controls: 0 for no effect and ±100 for the full control effect; potency is the fitted concentration of half-maximal effect.
smiles,measurement,setting,value
CCN1CCN(Cc2ccc(Nc3ncc(F)c(-c4cc(F)c5nc(C)n(C(C)C)c5c4)n3)nc2)CC1,max response,[1],-7.11%
same,Potency,[2],3.66 µM (active)
same,Potency,[3],6.51 µM (active)
same,max response,[4],1.34%
C/C=C(\C)C(=O)OCC1OC(OC2OC(COC(=O)/C(C)=C/C)C(OC3OC(CO)C(OC(=O)/C(C)=C/C)C(OC(=O)/C(C)=C/C)C3O)C(O)C2O)C(O)C(O)C1OC1OC(CO)C(OC(=O)/C(C)=C/C)C(OC(=O)/C(C)=C/C)C1O (configuration not stated),max response,[1],-8.02%
same,max response,[2],-7.34%
same,max response,[3],-4.08%
same,max response,[4],-26.7%
CO[C@H]1/C=C/[C@@](C)(O)/C=C/C(=O)O[C@H](C)[C@@H](C)CC/C=C/1C,max response,[1],-17.6%
same,max response,[2],-82.6%
same,max response,[3],-8.74%
same,Potency,[4],3.21 µM (active)
CNS(=O)(=O)CC1CCC(N(C)c2ncnc3[nH]ccc23)CC1 (configuration not stated),max response,[1],2.42%
same,max response,[2],-8.69%
same,max response,[3],-6.06%
same,max response,[4],-10.7%
Cc1c2cc(c(C(=O)O)c1C)OC1OC(C(O)C(O)C1O)C(O)C(O)C1OC(O2)C(O)C(O)C1O (configuration not stated),max response,[1],-20.3%
same,max response,[2],-0.813%
same,outcome,[3],inactive
same,outcome,[4],inactive
N[C@@]1(C(=O)O)CC[C@H]2[C@H](C(=O)O)[C@H]21,outcome,[1],inactive
same,max response,[2],4.28%
same,max response,[3],2.99%
same,max response,[4],4.48%
COc1cc(O)cc(C)c1C(=O)OC1C(CO)OC(OC2C(O)C(O)C(O)C(O)C2O)C(O)C1O (configuration not stated),max response,[1],-0.0302%
same,max response,[2],4.85%
same,max response,[3],2.63%
same,max response,[4],-8.82%
C/C=C1\[C@H](O[C@@H]2O[C@H](CO)[C@@H](O)[C@H](O)[C@H]2O)OC=C2C(=O)OCCc3ccc(O)c(c3)Oc3ccc(cc3)CCOC(=O)C[C@H]21,max response,[1],-21.9%
same,max response,[2],-25.1%
same,max response,[3],-9.35%
same,max response,[4],-1.53%
CC(C)CC1OC(=O)C2CCCN2C(=O)CCNC(=O)C(Cc2ccccc2)NC(=O)C(C(C)C)N(C)C(=O)C(C(C)C)N(C)C1=O (configuration not stated) (cyclo([ξLac(3-iPr)][NMeV][NMeV]F[βAla]P); configuration not given here),max response,[1],2.18%
same,max response,[2],4%
same,max response,[3],3.73%
same,max response,[4],0.588%
COc1ccc(C2COc3cc(O)ccc3C2)c(O)c1 (configuration not stated),max response,[1],-2.17%
same,max response,[2],-0.71%
same,max response,[3],-10.5%
same,max response,[4],4.68%
CC(=O)N[C@@H](C(=O)O[C@H]1CCC(C)(C)[C@@H]2CCC3=C(COC3=O)[C@@]12C)C(C)C,max response,[1],-2.03%
same,max response,[2],1.75%
same,max response,[3],-11.9%
same,outcome,[4],inactive
O=S(=O)(Nc1ccccn1)c1ccc(N=Cc2c(O)[nH]c3ccc4ncsc4c23)cc1,outcome,[1],inactive
same,max response,[2],-3.48%
same,max response,[3],-4.18%
same,outcome,[4],inactive
CCOc1cc(N2CCC(O)CC2)ccc1Nc1ncc2c(n1)N(C1CCCC1)CCC(=O)N2C,Potency,[1],6.51 µM (active)
same,Potency,[2],5.8 µM (active)
same,Potency,[3],7.31 µM (active)
same,Potency,[4],4.11 µM (active)
COC(=O)N(C)c1c(N)nc(-c2nn(Cc3ccccc3F)c3ncccc23)nc1N,outcome,[1],inactive
same,max response,[2],-0.877%
same,max response,[3],0.515%
same,max response,[4],0.88%
CCCCc1nc2cc(/C=C/C(=O)NO)ccc2n1CCN(CC)CC,Potency,[1],5.8 µM (active)
same,Potency,[2],1.84 µM (active)
same,Potency,[3],1.46 µM (active)
same,Potency,[4],5.17 µM (active)
CCNC(=O)Nc1ccc(-c2nc3c(c(N4CCOC[C@@H]4C)n2)CCN(c2ncccn2)C3)cc1,Potency,[1],0.259 µM (active)
same,Potency,[2],0.184 µM (active)
same,Potency,[3],0.291 µM (active)
same,Potency,[4],1.03 µM (active)
CC(=O)OC1C(=O)C2(C)C(O)CC3OCC3(OC(C)=O)C2C(OC(=O)c2ccccc2)C2(O)CC(OC(=O)C(O)C(NC(=O)c3ccccc3)c3ccccc3)C(C)=C1C2(C)C (configuration not stated),Potency,[1],0.058 µM (active)
same,Potency,[2],0.0073 µM (active)
same,Potency,[3],0.0082 µM (active)
same,Potency,[4],0.092 µM (active)
CC1(C)CC[C@]2(C(=O)O)CC[C@]3(C)C(=CCC4[C@@]5(C)CC[C@H](O[C@@H]6O[C@H](CO)[C@@H](O)[C@H](O)[C@H]6O[C@@H]6O[C@H](CO)[C@@H](O)[C@H](O)[C@H]6O)[C@@](C)(CO)C5CC[C@]43C)[C@@H]2C1 (some centres not stated),max response,[1],-6.6%
same,max response,[2],-6.18%
same,max response,[3],8.35%
same,outcome,[4],inactive
